# p53null 32C tox – p53 null cell cytotoxicity, permissive temperature; Potency, µM (titrated, usually from 46.1 µM), for the others: at the highest dose activity change, negative = cytotoxicity, actives largely listed as cytotoxic; H1299-neo p53 null cells, ATP luminescence, 24 h, 32C; 55,000 compounds, 0.62% hits;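 further: potency means the concentration at half of the fitted maximal effect; 0% = DMSO only and -100% = full killing by 100 µM tamoxifen; nearly all actives have a fitted effect of over 55% in size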
#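 ATP-content luminescence in p53-null H1299-neo cells after 24 h compound exposure (up to 46 uM) at 32C permissive temperature; 0% and 100% killing set by DMSO and 100 uM tamoxifen; Hill-equation AC50.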
# HTT-AS act – activators of huntingtin-antisense promoter activity. HEK293 HTT-AS promoter firefly luciferase reporter, 24 h; response scale: percent change from vehicle, -100% = no light. Potency, µM (doses to about 57.5 µM), for inactives: at the highest dose activity change, positive = activation, usual class: activators. 48,000 compounds, 0.24% hits; further: potency means the concentration at half of the fitted maximal effect; nearly all actives have a fitted effect of over 55% in size
#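 Firefly luciferase readout (Dual-Glo, 10 min RT) after 24 h, 37 °C compound exposure (final up to 57.5 uM) of HEK293 reporter cells cultured 24 h beforehand; PTC124 at 50 uM final as control inhibitor; activity scaled vehicle 0%, zero RLU -100%.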
# HTT promoter inh – inhibitors of huntingtin promoter activity; 48,000 compounds, 0.93% hits; HEK293 HTT promoter firefly luciferase reporter, 24 h; Potency, µM (top dose mostly 57.5 µM), inactives show at the top dose activity change, negative = inhibition, actives largely listed as inhibitors; further: potency means the concentration at half of the fitted maximal effect; nearly all actives have a fitted effect of over 50% in size
#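 HEK293 cells carrying firefly luciferase reporters were seeded at 2,500 per well in Opti-MEM and cultured for 24 h. They were then treated with compounds at up to 57.5 uM final for 24 h at 37 degrees C before Dual-Glo luminescence readout.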
# p53null 39C kill – kills p53 null cells at the nonpermissive temperature. AID 904. 55,000 compounds, 0.97% hits. H1299 p53-null (neo) cells, 39C, ATPlite viability, 24 h. Potency, µM (top dose mostly 46.1 µM), inactives show at the highest dose activity, negative = cell killing, usual class: cytotoxic;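 further: potency means the concentration at half of the fitted maximal effect; 0% = DMSO only and -100% = full killing by 100 µM tamoxifen; nearly all actives have a fitted effect of over 50% in size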
#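 ATP-luminescence viability readout (ATPlite, 20 min RT) after 24 hr compound treatment at 39C of H1299-neo or H1299-p53A138V cells; titration up to 46 uM; normalized to DMSO and 100 uM tamoxifen; Hill-fit AC50.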
# DRV1 agonist – activates human resolvin D1 receptor GPR32; CHO-K1 GPR32 beta-arrestin PathHunter luminescence, 90 min; zero percent set by DMSO-only wells; activation, % at 76.9 µM; 48,000 compounds, 2.5% hits; O75388;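 active means activation of at least 60% and not above a set upper limit, about 1 call in 100 departs from these limits; inconclusive means activation of 40% to 60%, or above that upper limit; inactive means activation under 40%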; further: 0% is about no effect
# Target sequence (O75388 whole entry, looked up): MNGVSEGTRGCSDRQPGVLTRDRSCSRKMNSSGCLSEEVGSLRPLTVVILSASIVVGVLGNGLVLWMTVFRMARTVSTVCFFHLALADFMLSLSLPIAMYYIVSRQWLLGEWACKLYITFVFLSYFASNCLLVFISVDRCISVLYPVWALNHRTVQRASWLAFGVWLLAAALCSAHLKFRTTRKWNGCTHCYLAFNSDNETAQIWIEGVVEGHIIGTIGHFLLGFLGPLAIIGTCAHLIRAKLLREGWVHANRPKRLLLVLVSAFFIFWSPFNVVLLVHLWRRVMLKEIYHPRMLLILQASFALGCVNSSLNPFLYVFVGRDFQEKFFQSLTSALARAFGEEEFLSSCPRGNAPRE
#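 Beta-arrestin recruitment read-out: luminescence from complemented beta-Gal in CHO-K1 GPR32 PathHunter cells, measured 1 h after detection reagent at ambient temperature following 90 min compound exposure at 37 °C; DMSO served as basal (EC0) control.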
# Active calls of the source: *; ? = inconclusive; . = no result given; ! = not confirmed by another sample. Shown are actives, neighbours in structure and some others; about 3.9% of the full set was active somewhere. Unless noted, the call rests on the fitted dose curve; in most records, active means well fitted curve in the direction sought with a large enough effect; inconclusive means small, poorly fitted or top-dose-only effect, or another doubt; inactive means no such curve, though single readings can be large; an effect the other way counts as inactive or inconclusive.
SMILES,p53null 32C tox,HTT-AS act,HTT promoter inh,p53null 39C kill,DRV1 agonist
COc1cc(CN2CCc3nc(Nc4ccc5c(c4)OCCO5)ncc3C2)cc(OC)c1OC,-19%,?,12%,?,97*
Cc1ccc(NC(=O)Cn2c(=O)oc3cc(S(=O)(=O)NCc4ccccc4)ccc32)cc1,-6%,-31%,?,-33%,81*
CON=C(C(=O)N[C@@H]1C(=O)N2C(C(=O)O)=C(Cn3ccc(=N)n3CCO)CS[C@H]12)c1csc(N)n1,.,-15%,10%,.,.
CCOc1ccc(Cc2cc([C@@H]3O[C@H](CO)[C@@H](O)[C@H](O)[C@@H]3O)ccc2Cl)cc1,.,-4%,-3%,.,.
CCOc1ccc(NC(=O)CNS(=O)(=O)c2ccc(Br)s2)cc1,18%,-41%,-33%,-1%,42
Cc1ccc(C)c(-c2nnc(NC(=O)c3ccc4c(c3)OCCO4)o2)c1,-12%,-14%,-28%,7.9µM*,-29
C/C=C1\NC(=O)[C@H]2CSSCC/C=C/[C@H](CC(=O)N[C@H](C(C)C)C(=O)N2)OC(=O)C(C(C)C)NC1=O (some centres not stated),.,.,-89%,.,.
CCOc1cc(C(=O)Nc2ccc(Cl)c(-c3nc4ccccc4[nH]3)c2)cc(OCC)c1OCC,.,-34%,?,.,.
CC(=O)c1cccc(NS(=O)(=O)c2ccc3[nH]c4c(c3c2)CCCCC4)c1,32%,-75%,?,?,32
Cc1cccc(CNC(=O)c2ccc(-c3nc(CS(=O)(=O)c4ccccc4)c(C)o3)cc2)c1,-7%,-18%,?,11%,80*
Cc1ccc(NC(=O)c2sc3nc4c(cc3c2N)CN(Cc2ccccc2)CC4)cc1,4%,2%,6%,?,116*
CCC(=O)Oc1ccc2c(c1)CC[C@@H]1[C@@H]2CC[C@@]2(C)[C@H]1C[C@@H](OC(=O)CC)[C@@H]2OC(=O)CC,.,1%,12%,.,-13
CCOC(=O)c1cccc(NS(=O)(=O)c2ccc3[nH]c4c(c3c2)CCCC4)c1,27%,-39%,-29%,?,82*
COc1ccc(/C=C\c2onc(C)c2S(=O)(=O)N2CCC(C(=O)Nc3ccc(C)c(F)c3)CC2)cc1,6%,-20%,?,10%,-18
O=C(O)C1=CC(O)C(O)[C@H](O)C1 (some centres not stated),.,-10%,-7%,.,.
Cn1c(SCc2ccc(F)cc2)nc2ccc(C(=O)NCc3ccc(Cl)cc3)cc21,12%,-45%,?,18%,-2
COc1cccc(CCc2ccccc2OCC(CN(C)C)OC(=O)CCC(=O)O)c1 (configuration not stated),.,-18%,-2%,.,95*
OC[C@]1(O)OC[C@@H](O)[C@H](O)[C@@H]1O,.,-2%,0%,.,-6
COc1ccc(/C=C\c2onc(C)c2S(=O)(=O)N2CCC(C(=O)Nc3ccc(Cl)cc3)CC2)cc1,-5%,-18%,?,10µM*,-16
COc1ccc(CNc2nc(-c3ccco3)nn2C(=O)c2ccccc2C)cc1,-4%,8.9µM*,16%,-18%,-17
COc1ccc(OC)c(NC(=O)C2CCN(S(=O)(=O)c3ccc4c(c3)CCCC(=O)N4)CC2)c1,-1%,-14%,-12%,8%,72*
NC(=O)Nc1cc(-c2cccc(F)c2)sc1C(=O)N[C@H]1CCCNC1,.,-32%,?,.,.
Fc1ccc(Cc2cn3cc(-c4ccc(F)cc4)nc3s2)cc1,?,?,-22%,?,15
CC(C)c1nn(-c2c(Cl)cccc2Cl)c2nc(Cc3ccc(OCCO)cc3)[nH]c(=O)c12,.,-42%,?,.,.
CC1=C[C@@H]2[C@@H]([C@@H](O)C[C@@]3(C)[C@H]2C[C@@H](C)[C@]3(O)C(=O)CO)[C@@]2(C)Cc3cnn(-c4ccccc4)c3C=C12,.,-24%,-14%,.,.
SMILES,p53null 32C tox,HTT-AS act,HTT promoter inh,p53null 39C kill,DRV1 agonist
COc1ccc(NC(=O)c2cnc[nH]2)cc1,18µM*,?,66%,7.9µM*,9
Cc1nc(-c2ccc(S(=O)(=O)Nc3ccc(OC(F)(F)F)cc3)cc2)co1,7%,-31%,?,37%,114*
CC(CC(=O)NCc1ccc(Cl)cc1Cl)CC1=NS(=O)(=O)c2ccccc2N1 (configuration not stated),5%,-30%,?,11%,66*
Cc1c(Cl)cccc1NS(=O)(=O)c1ccc(NS(=O)(=O)c2ccc3c(c2)OCCO3)cc1,14%,-34%,-28%,23%,68*
CCC(CC)[C@H](NC(C)=O)[C@@H]1[C@H](O)[C@@H](C(=O)O)C[C@@H]1N=C(N)N,.,-15%,6%,.,.
COc1ccc(-c2noc(N3CCC(C(=O)Nc4ccc(F)cc4Cl)CC3)n2)cc1,-6%,-86%,1.8µM*,-13%,-10
Fc1ccc(-c2cn3cc(Cc4ccccc4Cl)sc3n2)cc1,?,-11%,?,7.9µM*,28
COc1ccc(CNC(=O)c2cc3c(-c4ccc(Cl)cc4)nn(C)c3s2)cc1,9%,-28%,?,-7%,-17
O=c1[nH]c2ccc(NCc3ccc(-c4ccccc4F)o3)cc2[nH]1,-9%,-60%,28µM*,?,-1
O=C(NCCc1ccc(Cl)cc1)c1ccc(CS(=O)(=O)Cc2ccccc2F)o1,5%,-27%,-20%,-17%,111*
O=C(Nc1ccccc1)Nc1nnc(CSCc2ccccc2Cl)s1,4%,.,.,-11%,.
Cc1ccc(N2C(=O)CSC23C(=O)N(Cc2ccccc2F)c2ccccc23)cc1F (configuration not stated),36%,-33%,25µM*,85%,-23
CCOc1ccc(NC(=O)CSc2oc(-c3cccs3)nc2S(=O)(=O)c2ccc(Cl)cc2)cc1,-10%,4%,-13%,?,-4
O=C(Nc1ccc2nn(-c3ccccc3)nc2c1)c1ccco1,-25%,.,.,-29%,.
CCCCC/C=C\C/C=C\CCCCCCCC(=O)NC(C)c1ccccc1 (configuration not stated),.,-18%,-17%,.,12
O=C1NC(=O)C(=Cc2ccc3nccc(-c4ccncc4)c3c2)S1,.,-32%,?,.,.
CC1(C)CC(O)CC(C)(C)N1[O],.,-8%,-9%,.,.
CCc1ccc(-c2[nH]nc3nc(-c4cc(OC)ccc4OC)cc(C(=O)O)c23)cc1,10µM*,-11%,-9%,4µM*,-15
CCN(CC)c1ccc(NC(=O)C2CCN(c3nnc(-n4cccc4)s3)CC2)c(C)c1,-3%,-19%,-34%,-17%,60*
O=S(=O)(NCC(Nc1ccc(Cl)cc1)c1ccccc1)c1ccccc1 (configuration not stated),?,-23%,?,?,109*
O=C(Nc1ccc(Cl)cc1)c1cc(S(=O)(=O)N2CCCc3ccccc32)ccc1F,5%,-46%,25µM*,18%,-23
O=C(Cn1nnc(-c2ccccc2Cl)n1)Nc1ccc(Br)cc1,-11%,5%,11%,-23%,11
Cc1cn([C@@H]2O[C@H](CO)[C@@H](O)[C@H]2F)c(=O)[nH]c1=O,.,1%,14%,.,-11
Cc1oc(-c2ccccc2)nc1CCC(=O)c1ccc(CC2SC(=O)NC2=O)cc1 (configuration not stated),.,-28%,-13%,.,74*
COc1cc2nc(N3CCN(C(=O)C4COc5ccccc5O4)CC3)nc(N)c2cc1OC (configuration not stated),.,4%,6%,.,108*!

# From PubChem
